Data on 70 molecules can be found in PubChem BioAssay AID602449 (Sanford-Burnham Center for Chemical Genomics, 2012).

The whole screen tested about 360,000 compounds, of which about 5,000 (1.4%) were called active.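 Rule for the calls: active = inhibition of 50% or more, scaled per plate between neutral and stimulator controls; inactive = the rest.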 This excerpt belongs to a sample that is enriched for actives.

This assay can be described thus: blockers of Ca2+-induced mitochondrial swelling – biochemical, isolated mouse mitochondria, absorbance, primary screen (AID 602449).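 Note: 0% = DMSO wells given calcium and 100% = 1 mM EGTA wells.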 The following applies: 30 min, at 10 µM, active compounds read high.
Usually inhibition stands for the drop in the measured response relative to a control, in per cent. Regarding `O=C(CCC(=O)N1CCCC1)Nc1ccc([N+](=O)[O-])cc1`, the inhibition was -1.4% (inactive).

As for `Cc1sc(NC(=O)C2=COCCO2)c(C#N)c1C`, the inhibition is -0.9% (inactive). For the molecule `O=C(NNC(=O)c1csc(-c2cccnc2)n1)Nc1ccc(Cl)cc1`, the inhibition was 56.5% (active). Regarding `CSc1ccc(/C=N/NC(=O)c2cccc(Cl)c2)cc1`, the inhibition is 3% (inactive). As for `CN(CC(=O)Nc1cccc(F)c1)C(=O)C1=COCCO1`, the inhibition was -2.6% (inactive).

In the case of `O=[N+]([O-])c1c(NCCO)cc(Sc2nc3ccccc3s2)c2nonc12`, the inhibition was 4.8% (inactive).

Take `O=S(=O)(Nc1ccccc1)c1ccc(NS(=O)(=O)c2cccs2)cc1`: the inhibition was -0.1% (inactive). `Cc1ccc(C)c(S(=O)(=O)N2CCN(c3ncnc4sccc34)CC2)c1`: the inhibition is 86.5% (active).

Turning to `CCc1cccc(NC(=O)COC(=O)c2cc(=O)c3ccccc3o2)c1`, the inhibition was 0.9% (inactive). As for `COC(=O)c1sccc1NC(=O)CSc1ccccc1NS(=O)(=O)c1cc(Cl)ccc1Cl`, the inhibition was 86.3% (active). As for `Cc1ccc(S(=O)(=O)N2CCOCC2)cc1NC(=O)COC(=O)c1cnccn1`, the inhibition is -1% (inactive). For the molecule `CC(C)(C)Nc1c(-c2cccs2)nc2ccccn12`, the inhibition was 0.8% (inactive).

With `Cc1ccc(Nc2nc(CSc3nnc(-c4ccncc4)n3-c3ccccc3C)cs2)cc1`, the inhibition is 2.2% (inactive).

As for `O=C(COC(=O)CNC(=O)c1ccco1)Nc1ccc(F)cc1`, the inhibition was -1.2% (inactive). The same measure for `Cc1ccc2c(c1)C(c1ccccc1)N(C(=O)c1ccc(S(=O)(=O)N3CCOCC3)cc1)CC(=O)N2` (stereo not given): -0.3% (inactive). For `COc1cc(CC(=O)Nc2nc(-c3ccc(F)c(F)c3)cs2)cc(OC)c1OC`, the inhibition is 105% (active). The same measure for `Cc1cc(C=O)c(C)n1-c1ccc(NC2CCCCC2)c([N+](=O)[O-])c1`: 80.6% (active); for `COc1ccccc1NC(=O)C1=C(C)Nc2nc3ccccc3n2C1c1cccs1` (stereo not given): 0.9% (inactive); for `O=C(Cn1nnc2ccccc2c1=O)NCc1ccc(Cl)cc1`: -0.4% (inactive). In the case of `CCOC(=O)c1sc(=NC(=O)/C=C/c2cccs2)n(C)c1C`, the inhibition was 1.4% (inactive). `CCCCCN(C(=O)NC(=O)Nc1ccccc1C)S(C)(=O)=O`: the inhibition is 7.5% (inactive). For `Cc1cc(C)cc(OCC(=O)NCc2cc(C)nc3ccccc23)c1`, the inhibition is 4.6% (inactive).

On to `CCOC(=O)c1cc2cc(-c3c(C(=O)OCC)oc4cc(O)cc(O)c4c3=O)ccc2o1`, for which the inhibition is 50.9% (active). For the molecule `OCCc1ccc(NCCc2ccco2)cc1`, the inhibition is -0.1% (inactive). As for `Cc1cc(C(=O)NCCc2ccc(Cl)cc2)n(-c2ccccc2)n1`, the inhibition was 1% (inactive). As to `CC1C/C(=N/NC(=O)c2cccs2)CC(C)(C)C1` (stereo not given), the inhibition was -1% (inactive). On to `CC(=O)Nc1ccc(NS(=O)(=O)c2ccc3c(c2)NC(=O)CC(=O)N3)cc1`, for which the inhibition is -1.8% (inactive).

Regarding `Cc1nnc(SC(C(=O)Nc2cc(Cl)cc(Cl)c2)c2ccccc2)[nH]c1=O` (stereo not given), the inhibition was 86.4% (active). Turning to `S=C(NCc1ccc(Cl)cc1)NC1CCCCC1`, the inhibition was 67.6% (active). With `O=S(=O)(Nc1cccc(-c2ccc(N3CCOCC3)nn2)c1)c1ccc(Cl)c(Cl)c1`, the inhibition was -0.6% (inactive). Turning to `Cc1c(C(=O)NCC2CC2)sc(=O)n1Cc1cccc(F)c1`, the inhibition was -2.3% (inactive). Regarding `CCCN(CC1COc2ccccc2O1)C(=S)Nc1ccc(C)cc1` (stereo not given), the inhibition is 2.3% (inactive). Take `Fc1cc(Br)ccc1NC(=S)Nc1cccnc1`: the inhibition is 12.7% (inactive). As for `COc1cc2c3c(c1)/C(=C1/SC(=S)NC1=O)C(=O)N3C(C)(C)C=C2C`, the figure is 91.4% (active); as for `CC1(C(=O)NS(=O)(=O)c2cccc(F)c2)CCN1C(=O)Cc1cc(F)ccc1F` (stereo not given), -0.4% (inactive). As to `Cc1cccc(NS(=O)(=O)c2cccc(C(=O)NNC(=O)c3ccccc3O)c2)c1`, the inhibition is 6.9% (inactive).

For the molecule `Cc1ccc(F)cc1NC(=O)Cc1nn(C)c(=O)c2ccccc12`, the inhibition is 69.1% (active). The same measure for `COCCNC(=O)Nc1ccc2nc(-c3ccco3)c(-c3ccco3)nc2c1`: 0.5% (inactive); for `Nc1ncc(CN2CCCC(C(=O)Nc3ccc(-c4ccco4)cc3)C2)cn1` (stereo not given): -0.6% (inactive); for `O=C1c2ccccc2C(=O)C1C(=O)C1CC1`: -0.9% (inactive).

Regarding `Cc1c(NC(=S)Nc2ccccc2)c(=O)n(-c2ccccc2)n1C`, the inhibition was 0.8% (inactive). In the case of `CCN1CCN(Cc2c(O)ccc3c(=O)c(-c4ccc(OC)c(OC)c4)c(C(F)(F)F)oc23)CC1`, the inhibition was -2% (inactive). With `CC1=C(C)CC(C(=O)NC(C)CCc2ccccc2)C(C(=O)O)C1` (stereo not given), the inhibition is -1.3% (inactive). For the molecule `CCc1cccc(CC)c1NC(=O)COc1ccccc1C(=O)c1cc(C#N)c(=O)n(C2CCCCC2)c1`, the inhibition is 1% (inactive). As to `CCOC(=O)CNC(=O)CSc1ncccc1-c1nc2ccccc2[nH]1`, the inhibition is 0% (inactive). As to `O=C(CSc1ccc(-c2ccco2)nn1)NCc1ccc2c(c1)OCO2`, the inhibition is -0.3% (inactive). Consider `O=C(NCCc1ccc2c(c1)OCCO2)c1cc2ccccc2o1`, for which the inhibition is 74.2% (active). In the case of `COc1cccc(-c2cc3nc(NCc4ccccc4OC)n(C)c(=O)c3s2)c1`, the inhibition was 1.9% (inactive). Take `Cc1ccc(-n2c(C)cc(C(=O)CSc3nnc4ccccn34)c2C)cc1`: the inhibition was 5% (inactive).

In the case of `CC(C)=CC(=O)Nc1nnc(-c2ccc(F)cc2)s1`, the inhibition is -0.8% (inactive). Turning to `CCCS(=O)(=O)N1CCCC(C(=O)NCCN2CCCCC2C)C1` (stereo not given), the inhibition is -1.3% (inactive). In the case of `NC1=NC(=O)C(Cc2cccc(Cl)c2Cl)S1` (stereo not given), the inhibition is 1.7% (inactive).

Regarding `CCN1/C(=C\c2ccc3ccccc3[n+]2CC)Sc2cc(C)ccc21`, the inhibition is 101% (active). As for `CC(=O)Nc1ccc(OCC(O)CN2CCN(c3ccccc3Cl)CC2)cc1` (stereo not given), the figure is -1.1% (inactive); as for `Cc1ccc(C(=O)NCC(=O)O)s1`, -1.7% (inactive); as for `COc1ccc(C(=O)CSc2n[nH]c(N)n2)cc1`, -1% (inactive). For the molecule `CC1=CC(=C(C#N)c2nc3ccccc3s2)C=C(C)N1c1ccc(F)cc1F`, the inhibition is 1.2% (inactive). In the case of `COC(=O)C1=CN(c2c(C)cc(C)cc2C)C(N)=C(C#N)C1c1cccc(F)c1` (stereo not given), the inhibition is 1.1% (inactive). The same measure for `O=C(NCCCc1ccccc1)C1CCC(CNc2c(N3CCCCC3)c(=O)c2=O)CC1` (stereo not given): 0.1% (inactive); for `CN(N)c1nc(N2CCCC2)nc(N2CCCC2)n1`: 1.8% (inactive). The same measure for `COc1ccc(Cc2nnc(SCC(=O)Nc3ccc(C)c(C)c3)o2)cc1OC`: 0% (inactive); for `CCCC[C@@H]1CN=C(N)N1CCc1cc(C(F)(F)F)cc(C(F)(F)F)c1`: 88.5% (active); for `Cc1ccc(C(=O)NCC(=O)NCc2cc(=O)n(C)c(=O)n2C)cc1`: -1.3% (inactive). In the case of `CN(CC(=O)Nc1ccc(S(=O)(=O)N2CCCC2)cc1)Cc1ccc(Cl)c(Cl)c1`, the inhibition is 3.3% (inactive). As for `O=c1c2ccccc2nc2n1C(CSc1ccc(Cl)cc1)CN2` (stereo not given), the figure is -1.7% (inactive); as for `CCCNC(=O)c1cc(C2CCCCN2S(=O)(=O)c2cn(C)cn2)on1` (stereo not given), 0.2% (inactive). For `COc1cc(NC(=O)c2ccccc2NS(=O)(=O)c2ccc(Cl)s2)cc(OC)c1`, the inhibition was 67% (active). As to `Cc1c(C(=O)O)nnn1-c1nonc1N`, the inhibition is -1.7% (inactive). `CCOC(=O)N1CCN(C(=O)c2ccc(CN(c3ccc(C)c(C)c3)S(C)(=O)=O)cc2)CC1`: the inhibition was 5.2% (inactive). The same measure for `CN(NS(=O)(=O)c1cccs1)c1ncc(C(F)(F)F)cc1Cl`: 2.5% (inactive).
